In the supplement of paper PMC6992640:
Counter-ions that a name gives are not always drawn. ± gives the standard deviation of the averaged measurements.

Key:
Test in all cases: cell viability (% of vehicle); higher = less cytotoxic
Conditions in all cases: 10 µM; 72 h
HCI01 = test system: HCI01 (cells of a triple-negative basal-like breast cancer xenograft)
HCI03 = test system: HCI03 (cells of an ER-positive luminal breast cancer xenograft)
HCI09 = test system: HCI09 (cells of a triple-negative luminal androgen receptor type breast cancer xenograft)
HCI11 = test system: HCI11 (cells of an ER-positive luminal breast cancer xenograft)
HCI13 = test system: HCI13 (cells of an ER-positive luminal breast cancer xenograft)
HCI16 = test system: HCI16 (cells of a triple-negative basal-like breast cancer xenograft)
UCD52 = test system: UCD52 (cells of a triple-negative basal-like breast cancer xenograft)
WHIM2 = test system: WHIM2 (cells of a triple-negative basal-like breast cancer xenograft)
WHIM30 = test system: WHIM30 (cells of a triple-negative basal-like breast cancer xenograft)
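Also: PDX cells carrying CMV promoter-driven luciferase, viability read as total photon flux per second by IVIS imaging following D-luciferin, vehicle control 0.1% DMSO.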

| SMILES | cell viability (HCI01) | cell viability (HCI03) | cell viability (HCI09) | cell viability (HCI11) | cell viability (HCI13) | cell viability (HCI16) | cell viability (UCD52) | cell viability (WHIM2) | cell viability (WHIM30) |
| --- | --- | --- | --- | --- | --- | --- | --- | --- | --- |
| COC(=O)Nc1nc2ccc(S(=O)c3ccccc3)cc2[nH]1 (centres undefined) [Oxfendazole] | 102 ± 25 | 132 | 113 ± 1.8 | 93.1 | 179 ± 34 | 147 | 95.3 ± 8 | 87 ± 7.4 | 139 ± 8.4 |
| COc1cc2nc(N3CCN(C(=O)C4CCCO4)CC3)nc(N)c2cc1OC.Cl.O.O (centres undefined) [Terazosin HCl] | 137 ± 8 | 116 | 110 ± 19 | 101 | 104 ± 2 | 123 | 85.8 ± 15 | 113 ± 5.9 | 114 ± 12 |
| CN1CCC(=C2c3ccccc3CC(=O)c3sccc32)CC1.O=C(O)C=CC(=O)O [Ketotifen Fumarate] | 120 ± 23 | 125 | 135 ± 31 | 102 | 135 ± 13 | 173 | 95.4 ± 4.4 | 84.4 ± 3.9 | 154 ± 5.5 |
| COc1ccc2c(c1)c(CC(=O)O)c(C)n2C(=O)c1ccc(Cl)cc1 [Indomethacin] | 106 ± 20 | 88.7 | 96.7 ± 1.1 | 79.2 | 105 ± 4.9 | 92 | 72.4 ± 13 | 92.1 ± 4.3 | 93 ± 5.3 |
| CN(Cc1ccc(C(C)(C)C)cc1)Cc1cccc2ccccc12.Cl [Butenafine HCl] | 104 ± 1.5 | 99.2 | 117 ± 19 | 104 | 72.7 ± 4.7 | 151 | 81.4 ± 2.7 | 56.2 ± 12 | 142 ± 3.3 |
| CN(Cc1cc(Br)cc(Br)c1N)C1CCCCC1.Cl [Bromhexine HCl] | 95.8 ± 14 | 86.3 | 93 ± 6 | 96.3 | 64.9 ± 2.5 | 106 | 73.8 ± 6.8 | 44.5 ± 15 | 108 ± 3.3 |
| COc1ccc(-c2ccc3cc(C(=O)O)ccc3c2)cc1C12CC3CC(CC(C3)C1)C2 [Adapalene] | 119 ± 6.1 | 81.4 | 92.2 ± 40 | 95.5 | 139 ± 23 | 82.7 | 179 ± 28 | 83.8 ± 12 | 114 ± 18 |
| CC(C)c1nc(CN(C)C(=O)NC(CCN2CCOCC2)C(=O)NC(CCC(Cc2ccccc2)NC(=O)OCc2cncs2)Cc2ccccc2)cs1 (centres undefined) [Cobicistat (GS-9350)] | 83.3 ± 3.6 | 74.2 | 53.3 ± 17 | 52.3 | 64.4 ± 11 | 128 | 67 ± 4.4 | 78.1 ± 3.2 | 96.6 ± 3.7 |
| Cc1cc(=O)[nH]c(=S)[nH]1 [Methylthiouracil] | 97.2 ± 29 | 119 | 94.7 ± 16 | 93.8 | 119 ± 2.5 | 115 | 92.7 ± 7.9 | 80.6 ± 8.1 | 139 ± 5.5 |
| CC(C)(C)NCC(O)COc1cccc2c1CCC(O)=N2.Cl (centres undefined) [Carteolol HCl] | 96.4 ± 13 | 144 | 97.3 ± 14 | 110 | 123 ± 1.9 | 115 | 114 ± 3.5 | 87.3 ± 17 | 116.5 ± 0.86 |
| O=C(CCCN1CC=C(n2c(=O)[nH]c3ccccc32)CC1)c1ccc(F)cc1 [Droperidol] | 108 ± 23 | 106 | 84.4 ± 9.8 | 97.5 | 113 ± 20 | 107 | 93.1 ± 5.3 | 96.6 ± 20 | 100 ± 2.3 |
| Cl.c1ccc2c(CC3=NCCN3)cccc2c1 [Naphazoline HCl] | 121 ± 18 | 105 | 104 ± 20 | 101 | 88.7 ± 14 | 93.3 | 81.6 ± 9.3 | 92.3 ± 26 | 122 ± 21 |
| COc1ccc(CN(CCN(C)C)c2ccccn2)cc1.O=C(O)/C=C\C(=O)O [Mepyramine maleate] | 93.8 ± 18 | 133 | 88.5 ± 12 | 93.9 | 85.6 ± 8.7 | 107 | 112 ± 8.7 | 94.4 ± 8.4 | 111 ± 6 |
| C[N+](C)(C)CC(=O)[O-] [Betaine] | 107 ± 33 | 140 | 103 ± 12 | 90.7 | 140 ± 1.5 | 116 | 106 ± 5.9 | 99.7 ± 16 | 90 ± 12 |
| O=C1Cc2cc(CCN3CCN(c4nsc5ccccc45)CC3)c(Cl)cc2N1 [Ziprasidone] | 98.1 ± 6.7 | 102 | 82.1 ± 4.3 | 96.1 | 95.4 ± 36 | 67.2 | 86.8 ± 2 | 95.6 ± 6.5 | 100 ± 20 |
| Cl.Cl.NCCc1cnc[nH]1 [Histamine 2HCl] | 118 ± 14 | 129 | 105 ± 8.2 | 105 | 124 ± 16 | 111 | 87.8 ± 4.6 | 81.3 ± 5.9 | 122 ± 5.2 |
| COc1ccc2[nH]cc(CCNC(C)=O)c2c1 [Melatonin] | 112 ± 10 | 134 | 106 ± 2.2 | 97.8 | 108 ± 3.3 | 109 | 127 ± 5.4 | 121 ± 26 | 158 ± 17 |
| Nc1ccc(O)c(C(=O)O)c1 [Mesalamine] | 110 ± 2.2 | 125 | 116 ± 8.1 | 103 | 130 ± 15 | 125 | 105 ± 2.3 | 92 ± 2.1 | 155 ± 27 |
| COc1ccc(-c2ccc3cc(C(=O)O)ccc3c2)cc1C12CC3CC(CC(C3)C1)C2 [Adapalene sodium salt] | 115 ± 29 | 81.9 | 114 ± 37 | 98.3 | 183 ± 2.4 | 158 | 157 ± 19 | 104 ± 10 | 96.8 ± 6.8 |
| COc1cc(C2c3cc4c(cc3C(OC3OC5COC(c6cccs6)OC5C(O)C3O)C3COC(=O)C23)OCO4)cc(OC)c1O (centres undefined) [Teniposide] | 104 ± 2.6 | 112 | 105 ± 36 | 111 | 134 ± 40 | 118 | 111 ± 1.8 | 87.3 ± 23 | 96.6 ± 4.3 |
| NC(=O)N1c2ccccc2C=Cc2ccccc21 [Carbamazepine] | 107 ± 2.9 | 103 | 94.3 ± 32 | 106 | 91.8 ± 1.1 | 99.6 | 85.8 ± 4.4 | 75.2 ± 22 | 98.8 ± 4.5 |

| SMILES | cell viability (HCI01) | cell viability (HCI03) | cell viability (HCI09) | cell viability (HCI11) | cell viability (HCI13) | cell viability (HCI16) | cell viability (UCD52) | cell viability (WHIM2) | cell viability (WHIM30) |
| --- | --- | --- | --- | --- | --- | --- | --- | --- | --- |
| c1ccc2[nH]c(-c3cscn3)nc2c1 [Thiabendazole] | 148 ± 9.3 | 160 | 82.8 ± 82 | 162 | 162 ± 8.2 | 119 | 167 ± 15 | 120 ± 13 | 102.2 ± 0.2 |
| C=C[C@@H]1C[N@@]2CC[C@H]1C[C@@H]2[C@H](O)c1ccnc2ccc(OC)cc12 [Quinidine] | 89 ± 10 | 135 | 102 ± 20 | 102 | 122 ± 8.8 | 123 | 97.9 ± 2.7 | 101 ± 11 | 101 ± 6.2 |
| CCCc1nc(C)c2c(=O)nc(-c3cc(S(=O)(=O)N4CCN(CC)CC4)ccc3OCC)[nH]n12 [Vardenafil] | 98.2 ± 24 | 169 | 113 ± 14 | 97.3 | 102 ± 5.5 | 127 | 109 ± 12 | 97.77 ± 0.38 | 107 ± 1.9 |
| Cn1c([N+](=O)[O-])cnc1COC(N)=O [Ronidazole] | 95.3 ± 20 | 134 | 94.5 ± 2.1 | 88.1 | 102 ± 13 | 108 | 91.2 ± 2.2 | 90.4 ± 19 | 102 ± 2.5 |
| CCc1ccc(CCOc2ccc(CC3SC(=O)NC3=O)cc2)nc1.Cl (centres undefined) [Pioglitazone HCl] | 119 ± 6.9 | 129 | 93.7 ± 19 | 125 | 126 ± 2 | 102 | 116 ± 11 | 116 ± 13 | 182 ± 40 |
| C[N+](C)(C)CCO.[Cl-] [Choline Chloride] | 135 ± 42 | 120 | 89.2 ± 11 | 78.8 | 73.78 ± 0.7 | 116 | 85.6 ± 10 | 105 ± 17 | 101 ± 3.5 |
| CC(=O)OC1(C(C)=O)CCC2C3C=C(Cl)C4=CC(=O)C5CC5C4(C)C3CCC21C (centres undefined) [Cyproterone Acetate] | 88.6 ± 12 | 112 | 73.1 ± 17 | 87.1 | 145 ± 8 | 110 | 89.2 ± 7.3 | 116 ± 34 | 128 ± 7.7 |
| CCCc1ncc(C[n+]2ccccc2C)c(N)n1.Cl.[Cl-] [Amprolium HCl] | 129 ± 15 | 135 | 102 ± 4.4 | 104 | 128 ± 7 | 145 | 71.4 ± 27 | 110 ± 7.3 | 99.4 ± 13 |
| OC(Cn1cncn1)(Cn1cncn1)c1ccc(F)cc1F [Fluconazole] | 71.5 ± 43 | 153 | 99.3 ± 22 | 94.2 | 112 ± 4.8 | 119 | 76.5 ± 8.7 | 99.2 ± 27 | 180 ± 2.3 |
| CCC1(O)CC2CN(CCc3c([nH]c4ccccc34)C(C(=O)OC)(c3cc4c(cc3OC)N(C)C3C(O)(C(=O)OC)C(OC(C)=O)C5(CC)C=CCN6CCC43C65)C2)C1 (centres undefined) [vinblastine] | 123 ± 3.3 | 91.1 | 45.7 ± 42 | 96.2 | 37.6 ± 3.4 | 164 | 68 ± 10 | 80.7 ± 22 | 124 ± 17 |
| CCOC(=O)CC(=O)N1CCSC1COc1ccccc1OC (centres undefined) [Moguisteine] | 68.2 ± 37 | 114 | 102 ± 8.2 | 89.5 | 115 ± 9 | 127 | 83.2 ± 4.3 | 88.7 ± 22 | 131 ± 4.4 |
| NC(=O)C1CCCc2c1[nH]c1ccc(Cl)cc21 (centres undefined) | 145 ± 13 | 182 | 102 ± 2.3 | 128 | 148 ± 9 | 121 | 128 ± 12 | 141 ± 7.4 | 161 ± 24 |
| Nc1nc(N)nc(-c2cc(Cl)ccc2Cl)n1 [Irsogladine] | 92.7 ± 5.9 | 113 | 91.9 ± 16 | 89.7 | 102 ± 18 | 108 | 107 ± 4.4 | 114 ± 4.4 | 76.4 ± 4.1 |
| CC12CCC3c4ccc(O)cc4CC(CCCCCCCCCS(=O)CCCC(F)(F)C(F)(F)F)C3C1CCC2O (centres undefined) [Fulvestrant] | 137 ± 7.5 | 89.1 | 65.5 ± 7.2 | 85.6 | 53 ± 6.5 | 95.7 | 78.9 ± 3.8 | 77.5 ± 36 | 129 ± 12 |
| O=c1ccc2ccccc2o1 [Coumarin] | 110 ± 15 | 145 | 99.9 ± 6.8 | 95 | 102 ± 7.2 | 128 | 93.3 ± 14 | 113 ± 4.4 | 114 ± 2.5 |
| CCOC(=O)c1ccc(OC(=O)CCCCCN=C(N)N)cc1.CS(=O)(=O)O [Gabexate mesylate] | 170 ± 9.1 | 122 | 98 ± 3.2 | 147 | 96.8 ± 1.2 | 159 | 142 ± 6.2 | 111 ± 10 | 180 ± 27 |
| OCC(CO)NC1CC(O)(CO)C(O)C(O)C1O (centres undefined) [Voglibose] | 106 ± 13 | 109 | 93 ± 17 | 89.1 | 58.7 ± 0.94 | 129 | 80.3 ± 5.1 | 117 ± 27 | 110 ± 8.8 |
| CCCC(CCC)C(=O)O [Valproic acid] | 102 ± 13 | 121 | 133 ± 28 | 103 | 143 ± 3.3 | 106 | 95.8 ± 6.9 | 95.6 ± 7.5 | 83.36 ± 0.16 |
| CC(O)C1C(=O)N2C(C(=O)O)=C(SC3CNC(C(=O)N(C)C)C3)C(C)C12 (centres undefined) [Meropenem] | 103 ± 7 | 106 | 87.1 ± 6.1 | 95.1 | 98.6 ± 2.3 | 103 | 73.2 ± 6.8 | 83.4 ± 4.6 | 112 ± 5.1 |
| Nc1c(CC(=O)[O-])cccc1C(=O)c1ccc(Br)cc1.[Na+] [Bromfenac Sodium] | 134 ± 34 | 104 | 82.1 ± 13 | 103 | 76.6 ± 16 | 96.2 | 89 ± 4 | 132 ± 25 | 111 ± 6.5 |
